D2 PAM-1 – human D2 receptor positive allosteric modulation; 0.23% of 360,000 active; DiscoveRx D2 beta-arrestin cells, luminescence, 90 min; 100% = 57 uM dopamine signal; potentiation, % (test concentration not listed); AID 624464; in the data active = potentiation above about 50%; inconclusive = mostly about 30% to 49%
Target sequence (P14416 whole entry, looked up): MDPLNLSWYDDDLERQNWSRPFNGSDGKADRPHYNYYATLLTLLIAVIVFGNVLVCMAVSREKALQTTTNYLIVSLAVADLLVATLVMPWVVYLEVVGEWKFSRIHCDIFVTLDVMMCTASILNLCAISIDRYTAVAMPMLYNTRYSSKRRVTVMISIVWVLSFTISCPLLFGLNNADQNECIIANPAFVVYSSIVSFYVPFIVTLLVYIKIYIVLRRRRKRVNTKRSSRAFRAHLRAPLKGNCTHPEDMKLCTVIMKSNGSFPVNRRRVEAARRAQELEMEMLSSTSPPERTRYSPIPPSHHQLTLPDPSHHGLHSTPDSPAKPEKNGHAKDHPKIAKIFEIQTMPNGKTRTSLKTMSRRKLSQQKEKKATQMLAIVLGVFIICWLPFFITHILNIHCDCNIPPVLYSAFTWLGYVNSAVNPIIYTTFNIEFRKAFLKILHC
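D2 cells co-treated with compound plus 50 nM dopamine (EC20) for 90 min at 37 deg C to detect potentiation. Beta-arrestin recruitment was read as enzyme-fragment luminescence after 1 h at ambient temperature. Full response was set by 57 uM dopamine.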
D2 PAM-2 – positive allosteric modulators of human D2 dopamine receptor. potentiation, % at 10 µM. P14416. AID 485347. 0.34% of 340,000 active. HEK293 T-REx D2, calcium flux, EC20 dopamine potentiation;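 active = potentiation over 3 SD above the plate norm, cut at about 30% in these data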; note: 0% is about no effect
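Tetracycline-induced HEK293 T-REx cells force-coupled to calcium signalling expressed D2; compounds were pin-added after a 10 s baseline, read kinetically 180 s, then an EC20 dopamine challenge followed with a further 180 s calcium read.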
D2 ag-1 – activates the human D2 dopamine receptor | P14416 | HEK293 T-REx D2 cells, calcium flux agonist mode | activation, % at 2 µM | 0.53% of 340,000 active | AID 485358;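 active = activation over 3 SD above normal in the single-dose calcium agonist read, cut at about 30% in these data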; note: 0% is about no effect
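Tetracycline-induced HEK293 Trex cells with D2 receptor force-coupled to calcium signaling, plated overnight at 30 C and loaded with no-wash calcium dye. Calcium flux read kinetically for 180 s after compound addition; responses flag agonists.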
D2 ag-2 – activates the human D2 dopamine receptor; P14416; DiscoveRx PathHunter D2 beta-arrestin, luminescence, 90 min; 100% = 57 uM dopamine signal; activation, % (concentration not given with the values); 0.084% of 360,000 active; in the data active = activation above about 40%; inconclusive = between about 15% and that limit
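DiscoveRx PathHunter D2 beta-arrestin cells (2,100/well) attached overnight, then compound-stimulated 90 min at 37 C in HBSS/10 mM HEPES/0.1% Tween-20 buffer; beta-galactosidase complementation read by luminescence after 1 h at ambient temperature. Dopamine 57 uM final (EC100) as control.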
D2 antag – D2 dopamine receptor (human) antagonism; P14416; HEK293 TREx D2 cells, calcium flux, dopamine EC80; inhibition, % at 10 µM; 2% of 340,000 active; AID 485344; in the data active = inhibition above about 30%; inactive = below that, where a call was filed; note: 0% is about no effect
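Overnight-induced (tetracycline, 30 C) HEK293 T-REx cells carrying force-coupled D2 receive a no-wash calcium dye, then compound, then EC80 dopamine at 180 s; signals are read kinetically throughout.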
* hit, by the source's call; ? = inconclusive; · = not tested or not shown. A selection: hits, their analogues and other compounds. The true share with any hit is near 2.4%.

SMILES | D2 PAM-1 | D2 PAM-2 | D2 ag-1 | D2 ag-2 | D2 antag
Clc1ccccc1/C=N/N1CCN(Cc2ccccc2)CC1 | -5.6 | -7.5 | 0.3 | -0.3 | -9.1
Cc1ccc(N=Nc2c(N)[nH]n3c(=O)cc(-c4ccccc4)nc23)cc1 | -12.5 | -13.7 | -1.0 | -2.8 | -7.4
NC(=O)c1ccc(N2CCN(c3ccccc3F)CC2)c([N+](=O)[O-])c1 | -4.5 | 41.4* | -0.1 | -2.6 | -16.0
Cc1c2cnn(CC(=O)N3CCN(c4ccccc4)CC3)c(=O)c2c(C)n1Cc1ccc(F)cc1 | · | 26.3 | 0.3 | · | ·
CN1CCN(CCC(=O)N/N=C/c2ccccc2F)CC1 | -0.4 | -8.0 | 0.4 | -1.5 | 2.2
COCCNC(=O)CNC(=O)c1nn(-c2ccc(OC)c(Cl)c2)c(=O)c2ccccc12 | -3.7 | 4.6 | 0.0 | -4.3 | 18.3
Cc1cc(OCCCCCN2CCCC2)ccc1Cl | -4.5 | -16.6 | 1.2 | -7.5 | 58.8*
Brc1ccc(NC2=Nc3ccccc3CC2)cc1 | -8.2 | -14.1 | 1.1 | 0.2 | 7.7
CCCCOc1ccc(C(=O)N(C)CC(=O)Nc2ccc(C)cc2)cc1 | -11.8 | -0.2 | -1.1 | -1.9 | 54.7*
Cc1cc(Cl)ccc1NC(=O)CN1CCN(C(=O)c2ccco2)CC1 | 3.6 | 3.6 | 1.4 | 2.3 | 3.6
Cc1ccc(SCCC(=O)NC(C)C)cc1 | -8.3 | -10.9 | 1.1 | -3.0 | 32.2*
CC(CNC(=O)CN1C(=O)COc2ccc(S(=O)(=O)N3CCCCCC3)cc21)c1ccccc1 (stereo unspecified) | · | 1.3 | -0.3 | · | ·
O=C(N/N=C/C(Br)=C/c1ccccc1)c1ccc([N+](=O)[O-])cc1 | -19.6 | -8.5 | -0.1 | 4.2 | 39.1*
CCOc1ccccc1N1CCN(Cc2cnc(-c3ccccc3)[nH]2)CC1 | -6.3 | -24.4 | 0.3 | 2.1 | 77.8*
O=C(N/N=C/C(Br)=C\c1ccccc1)c1ccc2nc[nH]c2c1 | -8.8 | 9.1 | 1.0 | -3.0 | 34.4*
CCN1CCN(c2nc(Nc3ccccc3)nc(N)c2[N+](=O)[O-])CC1 | -34.8 | -19.8 | -2.2 | -6.9 | 84.2*
CCOc1ccc(-c2nc(-c3ccccc3C)no2)cc1 | · | · | 0.7 | · | 52.9*
COCCCNC(=O)c1c(NC(=O)Cc2coc3c(C)c(C)ccc23)sc2c1CCCC2 | · | 8.1 | -0.6 | · | ·
CCN(CC(=O)Nc1cc(Cl)ccc1C)C(=O)CSCc1c(C)noc1C | -10.1 | -16.4 | 0.2 | -0.4 | 32.7*
COc1ccc(NC(=S)NCCc2ccccc2)c(C)c1 | 3.3 | -3.0 | -0.7 | -1.8 | 1.1
Cc1ccccc1N1C(=O)CC(Nc2ccc3c(c2)OCO3)C1=O (stereo unspecified) | -3.6 | -2.5 | -0.6 | -5.5 | 31.4*
O=C(CN1C(=O)CCC1=O)NCC12CC3CC(CC(C3)C1)C2 | -7.8 | 38.5* | -1.8 | -4.0 | -8.9
COc1ccccc1NC(=O)c1ccc(NC(=O)c2ccco2)cc1 | 1.2 | -20.2 | 0.3 | -3.2 | -13.8
CCOC(=O)c1ccc(NC(=O)Oc2ccccc2)cc1 | -3.6 | 33.3* | 0.9 | 0.2 | -2.2
O=C(CNC(=O)c1ccco1)NCC(=O)OCC(=O)c1ccc(Cl)c([N+](=O)[O-])c1 | -30.9 | 38.0* | -0.2 | -28.0 | 4.7
SMILES | D2 PAM-1 | D2 PAM-2 | D2 ag-1 | D2 ag-2 | D2 antag
Cc1nn(-c2ccccc2)c2nc(C3CC3)cc(C(=O)Nc3cccc(F)c3)c12 | · | -3.6 | 1.4 | · | ·
O=C(OCCC12CC3CC(CC(C3)C1)C2)c1ccc(NCc2cc(O)ccc2O)cc1 | 63.9* | · | · | ? | ·
COc1cccc(-c2cc(=O)c3cc(NC(C)=O)ccc3[nH]2)c1 | -18.9 | 0.2 | 0.9 | -1.5 | 33.8*
CCOC(=O)c1ccc(NC(=O)CCc2c(C)nc3c(c(C)nn3C)c2C)cc1 | · | 4.8 | 0.7 | · | ·
CC(C)CC(C(=O)Nc1ccc2c(c1)OCCO2)N1C(=O)c2ccccc2C1=O (stereo unspecified) | -7.0 | -5.9 | -1.6 | 6.7 | 57.0*
CCOc1ccc(CCNC(=O)c2sc3nc4n(c(=O)c3c2C)CCCC4)cc1 | · | 1.0 | -1.4 | · | ·
CCN1CCN(Cc2ccc(OCc3ccccc3)cc2)CC1 | -11.4 | 31.7* | -1.8 | -3.0 | -13.0
Cc1cc(C)c(C)c(OCCNCc2ccccc2)c1 | -11.7 | -16.8 | 0.7 | 3.9 | 75.1*
N=c1c2c(-c3ccccc3)c(-c3ccccc3)n(Cc3ccco3)c2ncn1Cc1ccccc1 | 2.8 | 0.9 | 2.7 | -3.1 | 14.4
Cc1cccc(NC(=O)C2CCCN(S(=O)(=O)c3cccc4nonc34)C2)c1C (stereo unspecified) | · | 12.1 | -0.4 | · | ·
O=C(Nc1ccc(F)cc1)C1CCN(c2nc3ccccc3nc2C(F)(F)F)CC1 | · | -2.4 | 0.6 | · | ·
CCN(CC)C(=O)CSc1nc(-c2ccc(C)cc2)nc2c1Cc1c(CO)cnc(C)c1O2 | · | 0.7 | 0.8 | · | ·
O=C(Oc1ccccc1Cl)c1ccc2c(=O)n3c(nc2c1)CCC3 | -11.5 | 19.4 | 0.1 | 10.3 | 7.8
COc1ccc(C2=NN(C(=O)CSc3ncccn3)C(c3ccc(C)cc3)C2)cc1 (stereo unspecified) | -23.5 | 10.3 | -1.1 | -1.7 | -17.8
O=c1cc(-c2ccccc2)oc2cc(OCc3ccccc3)cc(O)c12 | -8.2 | -8.0 | 0.9 | 1.8 | 50.7*
Cc1cccc(C(=O)OCC(=O)NN2C(=O)NC3(CCC(C)CC3)C2=O)c1O (stereo unspecified) | 6.2 | 5.9 | -0.4 | -0.3 | 30.6*
Cc1nn(-c2ccccc2)c(C)c1C(=O)NCc1cccs1 | 2.6 | -2.5 | 0.0 | -1.8 | -3.1
COc1ccc(NC(=O)Cn2c(SCc3cccc(Cl)c3)nc3ccncc32)c(OC)c1OC | · | -19.2 | · | · | ·
COc1ccc(/C=N/NC(=O)CNC(=O)/C=C/c2ccccc2OC)cc1 | -9.1 | -29.8 | -0.2 | -3.8 | -5.6
COc1ccccc1N1CCN(C2CCC(C)CC2)CC1 (stereo unspecified) | -1.6 | -38.4 | -0.2 | -4.4 | 11.0
Cn1c(SCC(=O)Nc2ccc3c(c2)CCC3)nnc1C1CC1 | -16.2 | -10.9 | -0.4 | -1.9 | -9.1
CCc1ccc(C2c3c(-c4ccccc4O)n[nH]c3C(=O)N2Cc2cccnc2)cc1 (stereo unspecified) | · | 5.4 | 1.6 | · | ·
Cn1c(CN2CCCC2)nc2cc(NS(=O)(=O)c3ccccc3)ccc21 | -29.9 | -24.7 | -0.6 | -3.4 | 67.4*
NC(=O)c1ccc(N2CCN(c3ccccc3O)CC2)c([N+](=O)[O-])c1 | 3.5 | 17.0 | -1.2 | 5.8 | -17.4
COC(=O)CC1Oc2ccccc2-n2cc(-c3ccc(Cl)cc3)nc21 (stereo unspecified) | · | -5.7 | 0.5 | · | ·
CCOc1ccc(NC(=O)Cc2csc(COc3cccc(C)c3)n2)cc1 | · | -2.6 | -1.1 | · | ·
COc1ccc(C(=O)NCCC2=CCCCC2)cc1 | -24.1 | -5.8 | -0.2 | -6.4 | -7.9
Cc1ccc(-n2ccnc(NCCc3ccc(S(N)(=O)=O)cc3)c2=O)c(C)c1 | · | 2.1 | -0.3 | · | ·
